Screens (PubChem)
CRFR2-BP ag: CRF-BP/CRF-R2 complex agonism. AID 588473. actives 0.46% (n = 350,000). activation, % at 13.2 µM. HEK293 CRF-R2/CRF-BP, calcium dye fluorescence (FLIPR); percent of saturating CRF peptide response;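 active means activation of at least 50%, plus an integration ratio under a set limit after plate pattern correction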;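 further: plate controls were neutral control wells without compound for no effect and CRF at EC100 for full effect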
CRFBP-R2 block: antagonists of CRF-binding protein/CRF-R2 receptor complex | HEK293 CRF-R2/CRF-BP, CRF-induced calcium fluorescence | inhibition, % at 11.8 µM | actives 0.59% (n = 350,000);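 active means inhibition of the ligand-induced calcium signal above about 50% at the single tested concentration, limit read from the data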
RTF Ca sens act: increases calcium sensitivity of human cardiac regulated thin filaments; P19429+P45379; IANBD-labeled TnC RTF fluorescence at EC20 calcium; 0% EC20 calcium, 100% full calcium; activation, % at 7.2 µM; actives 0.24% (n = 340,000);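 active means activation above the mean over all tested compounds plus 3 SD, cut at about 30% in these data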;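 further: rise in fluorescence read as greater calcium sensitivity of cardiac thin filaments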
RTF Ca sens inh: cardiac RTF calcium desensitization; P19429+P45379; IANBD-labeled cardiac RTF, Ca2+ fluorescence; inhibition, % at 7.15 µM; actives 0.12% (n = 340,000); AID 493244;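 active means inhibition above the mean inhibition of all tested compounds plus 3 SD, cut at about 17% in these data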;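 further: assay run at fixed EC70 calcium of 1.6 mM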
An asterisk follows results filed as active. Most compounds without a hit are left out; they make up all but 1.3% or so of the library.

For COC(=O)c1ccc(OC(=O)C23CCC(C)(C(=O)O2)C3(C)C)cc1 (stereo not given) the results were CRFR2-BP ag 0.1, CRFBP-R2 block 6.3, RTF Ca sens act -2.9 and RTF Ca sens inh -2.3.
`CCOC(=O)c1cc2c(=Cc3ccc(N(C)C)cc3)c3ccccc3n2[n+]1C` gave CRFR2-BP ag -2.9, CRFBP-R2 block -32.4, RTF Ca sens act -5.2 and RTF Ca sens inh -2.6.
CCc1noc(C)c1C(=O)NNC(=O)COc1ccc(Br)cc1 was read as CRFR2-BP ag -7.1, CRFBP-R2 block 7.3, RTF Ca sens act -1.3 and RTF Ca sens inh -2.4.
Screening O=C(C1CCCN1C(=O)c1cccs1)N1CCN(S(=O)(=O)c2ccc(F)cc2)CC1 (stereo not given) returned CRFR2-BP ag -1.2, CRFBP-R2 block 4.5, RTF Ca sens act -2.5 and RTF Ca sens inh 7.0.
Cc1cc(C)c(OCCN(C)Cc2ccccc2)c(Br)c1 was read as CRFR2-BP ag -0.2, CRFBP-R2 block 86.8*, RTF Ca sens act 0.0 and RTF Ca sens inh -8.6.
For COc1ccc(NC(=O)CSc2nnc3n2CCCCC3)cc1 the results were CRFR2-BP ag -0.8, CRFBP-R2 block 2.1, RTF Ca sens act 8.3 and RTF Ca sens inh 6.2.
Screening Cn1nc([N+](=O)[O-])nc1Oc1ccc(C(C)(C)C)cc1 returned CRFR2-BP ag -2.9, CRFBP-R2 block 76.3*, RTF Ca sens act -3.0 and RTF Ca sens inh 0.8.
`N#CNC(=Nc1cccc(F)c1)SCc1cccc(F)c1` gave CRFR2-BP ag 43.7, CRFBP-R2 block 33.8, RTF Ca sens act -1.7 and RTF Ca sens inh 0.2.
Screening CNS(=O)(=O)c1ccc(NS(=O)(=O)c2ccccc2F)cc1 returned CRFR2-BP ag -0.6, CRFBP-R2 block 2.9, RTF Ca sens act -5.4 and RTF Ca sens inh -13.6.
For CCCc1nc(SCc2ccc(Cl)cc2Cl)n[nH]1 the results were CRFR2-BP ag 0.1, CRFBP-R2 block 59.0*, RTF Ca sens act -2.6 and RTF Ca sens inh -6.3.
`O=S(=O)(/N=C(\c1ccc(F)cc1)N1CCOCC1)c1ccccc1` gave CRFR2-BP ag 50.0* and CRFBP-R2 block -21.3.
Screening O=C(CCN1C(=O)C2CC=CCC2C1=O)Nc1ccc(S(=O)(=O)N2CCCCC2)cc1 (stereo not given) returned CRFR2-BP ag 0.6, CRFBP-R2 block -0.2, RTF Ca sens act -2.1 and RTF Ca sens inh -4.5.
COc1ccc(NC2CCCN(C(=O)c3csc(C(C)C)n3)C2)cc1OC (stereo not given) was read as CRFR2-BP ag -0.2, CRFBP-R2 block 0.3, RTF Ca sens act -4.9 and RTF Ca sens inh -10.8.
`COc1ccc(-[n+]2c(C)cc(/C=C3\Sc4ccccc4N3C)cc2C)cc1` gave RTF Ca sens act 44.3* and RTF Ca sens inh -55.2.
For O=C([O-])c1ccccc1-[n+]1c(-c2ccccc2)cc(-c2ccccc2)cc1-c1ccccc1 the results were CRFR2-BP ag 0.5, CRFBP-R2 block -3.9, RTF Ca sens act 16.0 and RTF Ca sens inh -11.8.
`COc1ccc(C2c3sc(=O)[nH]c3SCC2C(N)=O)cc1` (stereo not given) gave CRFR2-BP ag 2.6, CRFBP-R2 block -7.9, RTF Ca sens act -4.2 and RTF Ca sens inh 13.6.
Screening CCCCCCCCNS(=O)(=O)CCNCc1ccc(OC)cc1 returned CRFR2-BP ag -0.7, CRFBP-R2 block 114.8*, RTF Ca sens act 6.6 and RTF Ca sens inh -7.7.
Screening CCN(CC)c1ccc(/C=C(\C#N)C(N)=O)cc1 returned CRFR2-BP ag 1.7, CRFBP-R2 block -7.4, RTF Ca sens act 6.6 and RTF Ca sens inh -3.2.
`Cc1ccc(NC(=O)CSC2=C(C#N)C(c3ccco3)CC(=O)N2)cc1` (stereo not given) gave CRFR2-BP ag -0.1, CRFBP-R2 block 109.0*, RTF Ca sens act 3.2 and RTF Ca sens inh -0.7.
Screening Cc1sc(NC(=O)C2C3C=CC(C3)C2C(=O)O)c(C(N)=O)c1-c1ccc(C(C)C)cc1 (stereo not given) returned CRFR2-BP ag 2.1, CRFBP-R2 block 18.9, RTF Ca sens act 3.1 and RTF Ca sens inh -8.9.
Screening Fc1ccc(NC(=S)NNc2ncc(C(F)(F)F)cc2Cl)c(F)c1 returned CRFR2-BP ag 55.7*, CRFBP-R2 block 41.8, RTF Ca sens act 9.6 and RTF Ca sens inh 1.9.
O=C1NCCCCC1NS(=O)(=O)c1cccc(C(F)(F)F)c1 (stereo not given) was read as CRFR2-BP ag -2.9, CRFBP-R2 block 3.9, RTF Ca sens act 22.6 and RTF Ca sens inh 1.4.
For O=C(O)C(=O)/C(=C\c1cccc2ccccc12)c1ccc2ccccc2n1 the results were CRFR2-BP ag 96.2*, CRFBP-R2 block -138.3, RTF Ca sens act 0.1 and RTF Ca sens inh -7.8.
Screening C=CCN1C(=O)c2ccc(C(=O)Nc3ccccn3)cc2C1=O returned CRFR2-BP ag 1.2, CRFBP-R2 block 4.7, RTF Ca sens act 2.9 and RTF Ca sens inh -0.3.
CC(=O)N1CCN(S(=O)(=O)c2cccc(C(=O)NNC(=O)COc3ccc(Cl)cc3C)c2)CC1 was read as CRFR2-BP ag 1.0, CRFBP-R2 block 8.8, RTF Ca sens act -1.8 and RTF Ca sens inh -8.6.
Cc1ccc(OCC(=O)Nc2cc(Cl)ccc2-n2cncn2)c(C)c1 was read as CRFR2-BP ag -1.2 and CRFBP-R2 block -3.6.
Cc1cccc(C(=O)NC(=S)N2CCN(C)CC2)c1 was read as CRFR2-BP ag -1.0, CRFBP-R2 block 22.0, RTF Ca sens act -3.7 and RTF Ca sens inh 2.2.
Screening O=C1/C(=C\c2ccc(Br)cc2)SC(=S)N1NS(=O)(=O)c1ccccc1 returned CRFR2-BP ag 0.2, CRFBP-R2 block 58.4*, RTF Ca sens act -2.6 and RTF Ca sens inh 7.2.
COc1cc(NC(=O)CSc2nc3c(C)ccc(C)c3cc2C)c(C(=O)O)cc1OC was read as CRFR2-BP ag 0.4, CRFBP-R2 block 98.7*, RTF Ca sens act -5.8 and RTF Ca sens inh 1.8.
O=C(CCN1CCCC1=O)NC1CCCc2c1cnn2-c1ccccc1F (stereo not given) was read as CRFR2-BP ag 20.7, CRFBP-R2 block 53.6*, RTF Ca sens act 4.4 and RTF Ca sens inh -3.4.
`COc1cccc(CNc2ccc([N+](=O)[O-])cc2C)c1` gave CRFR2-BP ag -2.5, CRFBP-R2 block 58.3*, RTF Ca sens act 3.4 and RTF Ca sens inh 6.8.
For COc1cccc(N=Cc2c(O)n(-c3cccc(C)n3)c(=O)c3ccccc23)c1 the results were CRFR2-BP ag 0.0, CRFBP-R2 block 5.1, RTF Ca sens act -0.5 and RTF Ca sens inh -7.4.
For CC(C)CSC1=NSC2=NC(=O)/C(=C\c3coc4ccccc4c3=O)C(=N)N12 the results were CRFR2-BP ag 313.6*, CRFBP-R2 block -332.8, RTF Ca sens act 662.2* and RTF Ca sens inh inactive.
Screening COCCN(CC(=O)Nc1cccc(C)c1C)C(=O)c1cc(-c2ccncc2)nc2ccccc12 returned CRFR2-BP ag -0.3, CRFBP-R2 block 3.7, RTF Ca sens act 6.2 and RTF Ca sens inh -13.3.
CCn1c(CCNC(=O)c2ccc(C)cc2)nnc1SCc1ccc(Cl)c(Cl)c1 was read as CRFR2-BP ag -1.2, CRFBP-R2 block 0.2, RTF Ca sens act 2.1 and RTF Ca sens inh -0.7.
